# Hits are enriched below; roughly 2.8% of the tested compounds scored in any of these assays.
# p-CIP stab down: lowers stability of the mouse p/CIP coactivator protein | F442A p/CIP-EGFP cells, EGFP fluorescence, 16 h | decrease of EGFP signal, % at 10 µM | actives 0.01% (n = 290,000) | AID 1984;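 active = EGFP signal decrease of at least 30% at 10 µM or well 3 SD below plate mean, unless failing retest; inactive = the rest, including hits failing retest or dose response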
# PolyA inhibitor: yeast polyadenylation inhibition; S. cerevisiae SKY197-pL101 polyadenylation reporter, beta-gal luminescence; efflux-impaired pdr1/pdr3 knockout yeast; score 100 = 6 SD above DMSO; activity score, % at 12 µM; actives 0.02% (n = 300,000); AID 1875;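 active = lowest replicate activity score at least 50, where 100 means six control SD above control mean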;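 also: yeast exposed to compound for 9 h at 30 °C; higher score means more reporter readthrough which indicates perturbed polyadenylation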
# HIF activator: HIF pathway transcriptional activation; U2OS HRE-luciferase reporter, luminescence; normalized: DMSO 0%, desferrioxamine 100%; activation, % at 7.5 µM (by protocol); actives 0.32% (n = 300,000); AID 1910;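 active = mean activation of at least 10% of the iron chelator positive control signal, with at least half of replicates also reaching 10%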
# Platelet DG rel: modulates dense granule release in human platelets; human platelet-rich plasma, SFLLRN dense granule ATP release, luminescence; actives 0.22% (n = 300,000); inhibition, %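 (compounds screened at 7.5 µM in platelet-rich plasma)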;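 active = mean replicate score, as percent of positive control, at or above 50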
# AHR act: activators of human aryl hydrocarbon receptor. AID 2796. actives 2.5% (n = 320,000). P35869. activation, % at 5 µM. AHR-responsive luciferase reporter cells, luminescence; in the data active = activation above about 47%;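 also: 0% = vehicle wells and 100% = reference agonist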
# AHR act cf: human AHR activation, confirmation; shares compounds with AHR act; human cells, AHR-responsive luciferase reporter, luminescence; activation, % at 9 µM; actives 87% (n = 2,300); in the data active = activation above about 49%;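 also: HepG2 hepatoma cells carrying a DRE-driven firefly luciferase reporter; 0% = vehicle wells and 100% = reference agonist wells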
# PXR act counter: PXR activation, counter-screen for AHR activators. shares compounds with AHR act. cell-based PXR reporter, luciferase luminescence. activation, % at 11.6 µM. actives 88% (n = 2,300); in the data active = activation above about 11%;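 also: human hepatoma DPX-2 cells expressing full-length human PXR; 0% = DMSO and 100% = reference agonist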
# * = called active by the depositor; nt = not tested or not shown.
SMILES,p-CIP stab down,PolyA inhibitor,HIF activator,Platelet DG rel,AHR act,AHR act cf,PXR act counter
COc1cccc(/C=C/c2ccc3cccc(O)c3n2)c1OC,4.4,-4.0,6.8,8.7,81.4*,65.0*,13.1*
Cc1cc2c(C)nc(-c3ccccc3)nc2o1,4.3,-12.7,-0.3,1.5,116.4*,159.5*,39.4*
CC(=O)N(/N=C1\Sc2ccccc2C1=O)c1ccccc1C,-9.5,-34.9,2.6,-4.0,90.0*,75.7*,18.6*
COc1cccc(-c2nn(-c3ccccc3)cc2CO)c1,8.7,-2.3,4.9,-2.7,0.6,nt,nt
CSc1cccc(CN2CCN(Cc3ccc(F)c(F)c3)C(CCO)C2)c1 (stereo unspecified),-8.6,5.7,0.1,1.3,0.8,nt,nt
Cc1c(C)n(C(=O)CN2CCC(C)CC2)c2ccccc12,-8.1,2.3,0.1,1.9,83.1*,52.6*,15.0*
O=C(N/N=C/c1c[nH]c2ccccc12)c1cc(-c2ccc3ccccc3c2)n[nH]1,0.5,-18.2,0.0,3.7,145.3*,52.6*,11.7*
O=C(Nc1ccccc1F)C(=O)Nc1cccc2ccccc12,-0.7,-14.6,2.3,3.0,2.5,nt,nt
Cc1ccc(C(=O)c2oc3ccccc3c2N)cc1,10.3,-30.3,2.4,0.3,112.9*,137.7*,22.1*
COc1cc2c(cc1OC)C(C)N(C(=O)c1ccc(Cl)c(S(=O)(=O)N3CCCCC3)c1)CC2 (stereo unspecified),-9.1,8.4,0.3,16.4,9.8,nt,nt
c1ccc(C2=Nc3c(ccc4ccccc34)C(c3ccncc3)=NN2)cc1,2.9,nt,nt,nt,80.2*,109.9*,46.1*
C#CCn1cccc(C(=O)Nc2ccc(OC)cc2)c1=O,-9.2,-18.6,1.7,3.4,40.0,nt,nt
C/C(=N\OC(=O)NC(C)C)c1sc(-c2ccc(Cl)cc2)nc1C,-9.5,-7.5,5.4,3.7,109.3*,104.2*,16.7*
O=c1cc(C(F)(F)F)[nH]c(=S)n1-c1ccccc1,6.8,7.8,-0.3,-5.4,-1.4,nt,nt
Cc1cc(C)cc(NC(=S)/N=C(\N)Nc2nc(C)c3ccccc3n2)c1,-4.0,-1.3,-0.2,0.1,20.6,nt,nt
CC(C)[C@H](NC(=O)OC(C)(C)C)c1nnc(SCC(=O)Nc2ccc(Br)cc2)o1,-11.4,14.4,-0.7,-0.6,4.3,nt,nt
CCc1ccc2c(c1)C(c1cccs1)=NNC(c1cccnc1)=N2,-1.8,-1.8,0.3,1.2,19.7,nt,nt
Cc1cc(N/N=C/c2ccccc2O)nc(-c2ccccc2O)n1,-17.7,-35.4,1.9,-18.8,118.6*,40.2,9.0
CC(=O)c1cccc(S(=O)(=O)N2CCC(C(=O)Nc3cccc(C(=O)NC4CC4)c3)CC2)c1,nt,nt,nt,nt,0.7,nt,nt
CSc1ccc(-c2sc(Nc3cccc4ccccc34)n[n+]2-c2ccccc2)cc1,-16.9,12.9,2.4,2.4,41.5,nt,nt
O=C(Nc1ccc(Cl)c(-c2nc3ccccc3[nH]2)c1)c1ccc2c(c1)OCO2,1.4,-7.2,0.8,4.8,86.3*,93.0*,19.2*
Cc1cccc(/C=N/NC(=O)c2cccc(NC(=O)c3ccccc3)c2)n1,-3.5,6.0,0.6,6.1,106.0*,102.3*,27.9*
Cc1[nH]c2ccccc2c1C(=O)CSc1ccccc1,10.3,-23.8,1.1,7.7,100.8*,93.1*,72.4*
O=c1oc2cc(O)ccc2cc1-c1nc2c(s1)CCc1ccccc1-2,-241.4,nt,nt,nt,13.7,nt,nt
O=C1CCCc2nc3c(cc21)C(O)Oc1ccccc1-3 (stereo unspecified),-3.0,14.7,-0.6,-4.3,9.2,nt,nt
SMILES,p-CIP stab down,PolyA inhibitor,HIF activator,Platelet DG rel,AHR act,AHR act cf,PXR act counter
CSc1cccc(NC(=O)CN(C)S(=O)(=O)c2cnc[nH]2)c1,-5.9,-3.7,-0.1,-0.3,6.1,nt,nt
CCNc1c([N+](=O)[O-])c(=O)n(CC)c2ccccc12,-0.5,-0.6,-0.1,12.1,1.6,nt,nt
O=C(Nc1cc(Cl)ccc1-n1cncn1)c1ccco1,3.0,3.3,0.2,2.7,31.5,nt,nt
Cc1cc(C)cc(NC(=O)c2cnn(-c3ccccc3)c2C2CCNCC2)c1,-8.7,13.8,-0.4,1.2,2.6,nt,nt
CCc1ccc(S(=O)(=O)Nc2ccc(-c3nc4cccnc4s3)cc2)s1,-1.3,20.4,2.8,-2.1,87.7*,82.5*,20.3*
COc1ccc(/C=N\NC(=O)c2ccccc2)cc1COc1ccccc1,-20.0,-12.1,0.8,12.8,11.5,nt,nt
COc1cc(NC(=S)Nc2cccnc2)cc(OC)c1,-19.2,23.7,1.3,4.3,116.3*,65.5*,23.5*
COc1cc(C(=O)NCCCN2CCCC2=O)cc(Br)c1OCc1ccccc1,nt,nt,nt,nt,1.4,nt,nt
Cc1[nH]c2ccccc2c1C(=O)CNc1nccs1,-6.6,2.6,0.5,3.9,83.5*,34.1,26.0*
COc1ccc(-c2cc(-c3ccc(OC)c(OC)c3)n[nH]2)c(O)c1,4.4,-11.7,3.6,40.8,4.3,nt,nt
Cc1noc(C)c1CSCC(=O)Nc1nc2c(F)cc(F)cc2s1,nt,nt,nt,nt,36.7,nt,nt
Cc1ccc(SCC(=O)OCC(=O)NC2(C#N)CCCCC2)cc1,2.6,-1.7,-0.2,-0.2,nt,nt,nt
COc1ccc(Cl)cc1Nc1nc(N)c2ccccc2n1,-4.7,16.6,5.9,5.3,105.0*,115.1*,13.7*
CCCCNC(=O)c1sc2ncnc(N3CCc4ccccc4C3)c2c1C,7.4,-10.6,0.5,-4.8,98.6*,101.7*,23.5*
COc1ccc(NC(=S)Nc2cccc3cnccc23)cc1,3.8,2.7,0.4,12.0,26.6,nt,nt
COc1ccc(-c2noc(-c3ccc(Br)o3)n2)cc1,0.3,26.6,3.1,4.6,79.3*,106.9*,17.2*
Cc1cc(CC(C)C)n(-c2nc3ccccc3c(=O)n2OCc2ccccc2)n1,4.9,-13.0,1.9,-2.3,87.0*,99.5*,74.2*
c1ccc(CCNc2ncnc3scc(C4COc5ccccc5O4)c23)cc1 (stereo unspecified),-8.8,0.7,-0.5,-2.0,98.5*,100.5*,23.0*
O=C(Cn1sc2ccccc2c1=O)N1CCN(C(=O)c2ccco2)CC1,-3.3,-0.6,0.7,-8.7,11.8,nt,nt
Cc1cccn2c(=O)c3cc(C#N)c(=NC(=O)c4ccncc4)n(CCCOC(C)C)c3nc12,-11.4,11.2,0.2,-0.5,13.9,nt,nt
C/C(=N\NC(=O)C(=O)Nc1cc(Cl)ccc1Cl)c1ccncc1,3.3,-4.7,-1.3,-15.4,89.3*,1.1,10.0
COc1ccc(C(=O)N[C@H](C(=O)NCCCSc2ccccc2)C(C)C)cc1,nt,nt,nt,nt,6.6,nt,nt
N#C/C(=C\c1ccc[nH]1)C(=O)Nc1ccccc1Cl,0.3,0.8,3.1,16.3,96.0*,99.5*,28.7*
COc1ccc(C)cc1N/C(N)=N/c1nc(C)cc(C)n1,4.1,7.2,0.0,0.3,81.4*,58.6*,nt
